# Screens (PubChem)
# uPA generation – cell surface uPA generation inhibition; cell surface uPA generation assay, qHTS; Potency, µM (titrated, usually from 38.3 µM), inactives show at the top dose activity change, negative = inhibition, actives largely listed as inhibitors; 330,000 tested, 0.31% active; AID 540303; active means well fitted inhibition curve with a large enough effect; inconclusive means small, poorly fitted or top-dose-only effect; inactive means no such curve, though single readings can be large or run the other way; tested in mouse RAW 264.7 cells; further: potency means the concentration at half of the fitted maximal effect; on the % scale 0 is the no-effect control and ±100 the full control effect; nearly all actives have a fitted effect of over 55% in size
# S2 tox – cell viability loss in ATXN counter-screen. 400,000 tested, 0.49% active. S2 cells (HEK-293 line with an ATXN2-luciferase reporter) viability, CellTiter-Fluor protease fluorescence, 24 h. Potency, µM (series often up to 56.7 µM), most hits filed as cytotoxic; further: potency means the concentration at half of the fitted maximal effect; nearly all actives have a fitted effect of over 40% in size
# Giardia kill – Giardia lamblia killing; Giardia lamblia trophozoite viability; activity change, % at 7.66 µM, hits read low; 340,000 tested, 0.15% active; in the data active means activity change below about -80%; inconclusive means between about -30% and that limit;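 further: parasites exposed to compound for two days anaerobically before the ATP read; on the % scale 0 is the no-effect control and ±100 the full control effect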
#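 Media and compound were dispensed first, then trophozoites at 100 cells/well; plates sat 48 hrs at 37 deg C without oxygen before ATP luminescence reagent was added and read after 15-30 min at room temperature.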
# HepG2 tox – kills HepG2 cells in TGF-b inhibitor counter-screen | HepG2 CAGA-GFP viability, ATP luminescence, 18 h | Potency, µM (doses to about 46.1 µM), without a hit: top-dose activity change, negative = cytotoxicity, hits mostly cytotoxic | 410,000 tested, 0.76% active | AID 588856; further: potency means the concentration at half of the fitted maximal effect
#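 HepG2 CAGA-GFP cells (1000/well, DMEM with 1% FBS) received compound, then TGF-beta at 500 pg/mL final, and were incubated 18 hours at 37 degrees C. Viability was read by CellTiter-Glo luminescence. Media-only wells were set as complete cell-killing and DMSO as no toxicity.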
# ATXN2 expr inh – reduces ATXN2 reporter expression in HEK-293 cells. Potency, µM (titrated, usually from 57 µM), inactives show top-dose activity change, negative = inhibition, most hits filed as inhibitors. 360,000 tested, 0.72% active. HEK-293 ATXN2-luciferase reporter, luminescence, 24 h; further: potency means the concentration at half of the fitted maximal effect; on the % scale 0 is the no-effect control and ±100 the full control effect; nearly all actives have a fitted effect of over 55% in size
#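 ATXN2-luciferase reporter cells (luciferase flanked by upstream and downstream ATXN2 gene portions) were treated 24 h at 37 °C with compounds at up to 57 uM. SteadyGlo luminescence gave expression; GF-AFC fluorescence gave viability.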
# TGFb inhibitor – TGF-b pathway inhibition; HepG2 CAGA-GFP TGF-b/SMAD3 reporter, GFP fluorescence, 18 h; TGF-beta stimulated, 500 pg/mL final; 410,000 tested, 1.2% active; Potency, µM (top dose mostly 46.1 µM), for inactives: top-dose activity, negative = inhibition, actives largely listed as inhibitors; further: potency means the concentration at half of the fitted maximal effect; on the % scale 0 is the no-effect control and ±100 the full control effect; nearly all actives have a fitted effect of over 65% in size
#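 Cell-based qHTS in HEPG2 carrying a CAGA-GFP Smad reporter; compounds added before 500 pg/mL final TGF-beta, 18 h incubation at 37 degrees C, GFP fluorescence quantified per cell by imaging cytometry.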
# Active calls of the source: *; i = inactive; ? = inconclusive; / = not tested or not shown; ! = a repeat was not active. Compounds with a hit are over-represented: about 2.6% of the library has one in this group of screens. Unless noted, the call rests on the fitted dose curve; in most records, active means well fitted curve in the direction sought with a large enough effect; inconclusive means small, poorly fitted or top-dose-only effect, or another doubt; inactive means no such curve, though single readings can be large; an effect the other way counts as inactive or inconclusive.
SMILES,uPA generation,S2 tox,Giardia kill,HepG2 tox,ATXN2 expr inh,TGFb inhibitor
O=C(NCc1ccccc1)c1cc2ccc3cccnc3c2[nH]1,/,/,/,-19%,/,-8%
O=C(Nc1cccc(N2CCC(NCc3cnn(-c4ccccc4)n3)CC2)c1)c1cccnc1,/,i,/,/,/,/
COc1cccc(C(=O)NCC2Cc3cccc(-c4ncccn4)c3O2)c1OC (stereo not drawn),/,i,/,/,/,/
COc1ccc(-c2cc3nc(C)cc(N)n3n2)cc1,-11%,?,?,10µM*,-28%,7%
COc1ccc(CN(CCC(c2ccccc2)c2ccc(OC(C)C)cc2)C(=O)CCl)cc1OC (stereo not drawn),-15%,/,-14,10µM*,?,?
Cc1cc2c(cc1S(=O)(=O)Nc1cccc(C(F)(F)F)c1)OCCN2C,/,/,/,-49%,/,3.5µM*
CC(=O)N1c2ccc(S(=O)(=O)N3CCC(C(=O)Nc4ccc(F)cc4)CC3)cc2CC1C (stereo not drawn),-5%,i,-1,0%,-26%,-14%
CCCCCCCCCCCC[N+](C)(C)Cc1ccccc1,/,32µM*,/,/,25µM*,/
Oc1ccccc1/C=N/NC(=S)NC1CC2CC1C1C=CCC21 (stereo not drawn),-13%,?,-3,18µM*,-13%,?
Cc1ccc(C(=O)c2oc3ccccc3c2NC(=O)COc2ccccc2C)cc1,/,i,/,-97%,8%,12%
COc1ccccc1C(=O)Nc1nc2ccccc2[nH]1,-3%,i,-84*,2.8µM*,0.32µM*,-7%
COc1ccccc1CNc1nc(Nc2ccccc2-n2cccn2)c2sccc2n1,/,16µM*,/,-33%,0%,?
Cc1cccc2sc(N(CCCN(C)C)C(=O)c3ccc(Cl)s3)nc12,2%,?,-1,-17%,22µM*!,?
COc1cc2c3nnc(-c4ccc(F)cc4)c-3cn(Cc3ccccc3F)c2cc1OC,4%,i,-6,8.9µM*,20µM*,84%
O=C(NC(c1ccc(F)cc1)c1ccc2ccccc2n1)C1CCN(CCOc2ccc(Cl)cc2Cl)CC1 (stereo not drawn),/,/,/,11µM*,?,?
N#CCCN(Cc1cccnc1)S(=O)(=O)c1ccc2ccccc2c1,-3%,?,-8,10µM*,-19%,-3%
CC(=O)c1ccccc1-c1ccc2c(c1)CC(CNC(=O)c1cc(C)on1)O2 (stereo not drawn),/,i,/,/,/,/
Oc1c(C(Nc2ccccn2)c2ccccc2F)ccc2cccnc12 (stereo not drawn),/,/,-13,-1%,/,1.4µM*
O=S(=O)(c1ccccc1)c1ccc(NCc2ccco2)cc1,/,i,0,-3%,-16%,-1%
COc1ccc(CN2CCOc3ccc(CN4CCCCC4CO)cc3C2)c(OC)c1 (stereo not drawn),/,i,/,/,/,/
Cc1cnc(-n2ncc(C(=O)N(C)CC3COCCO3)c2C2CC2)nc1-c1cccs1 (stereo not drawn),/,i,/,/,/,/
Cc1cccc2c(/C=C/c3ccc(N(C)C)cc3)ccnc12,/,/,/,-12%,/,16%
